# From PubChem BioAssay (EPA / NIEHS)
# Inconclusive results are not listed. Where a structure was tested more than once in an assay, its records may differ in their call. The source made the active and inactive calls. Rule for the calls, unless noted: active = hit-call score of the fitted dose curve at least 0.9, where 1 is the maximum; inactive = score below 0.9.
# Assays:
# [1] = BSK_3C_uPAR: BioMAP Diversity Plus: 3C Assay for Urokinase-type plasminogen activator receptor (uPAR) Biomarker Activity (AID 2282998); details: BioMAP 3C HUVEC, uPAR biomarker ELISA; actives raise or lower the signal
# How it was run: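 Readout: ELISA for surface uPAR. System: human umbilical vein endothelial primary cells, 24 h after chemical exposure. Analysis: bidirectional fit, DMSO baseline.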
# [2] = BSK_3C_VCAM1: BioMAP Diversity Plus: 3C Assay for Vascular cell adhesion molecule 1 (VCAM1) Biomarker Activity (AID 2282999); details: BioMAP 3C HUVEC, VCAM1 ELISA, cytokine-stimulated; actives raise or lower the signal
# How it was run: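 Human umbilical vein endothelial cells were dosed with compound for 24 h, after which cell-surface VCAM-1 was quantified by ELISA. Bidirectional curve fitting used DMSO as negative control and activity baseline.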
# [3] = BSK_4H_Eotaxin3: BioMAP Diversity Plus: 4H Assay for Eotaxin 3 Biomarker Activity (AID 2283000); details: primary human endothelial cells (HUVEC); actives raise or lower the signal;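 note: CCL26 protein level quantified by ELISA in parallel with SRB cytotoxicity check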
# How it was run: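 Chemicals were added to human umbilical vein endothelium cultures, and Eotaxin-3 was quantified by ELISA at 24 h. Values were derived by bidirectional fitting with DMSO serving as negative control and activity baseline.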
# [4] = read-out: Intercellular Adhesion Molecule 1 (ICAM1), ICAM1 (gene 3383); assay: BSK_3C_ICAM1: BioMAP Diversity Plus: 3C Assay for Intercellular Adhesion Molecule 1 (ICAM1) Biomarker Activity (AID 2283003); details: primary human endothelial cells (HUVEC); actives raise or lower the signal
# How it was run: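 Human vascular endothelial primary cells, 3C conditions, 24 h treatment. ICAM-1 by ELISA.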
# [5] = BSK_3C_Proliferation: Cell Proliferation Assessment in the BioMAP Diversity Plus: 3C Assay (AID 2283006); details: primary human endothelial cells (HUVEC)
# How it was run: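 Proliferation of human vascular endothelial primary cells after 48 h dosing, quantified as SRB-stained protein at 560 nm relative to DMSO.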
# [6] = target: Peroxisome proliferator-activated receptor gamma (Homo sapiens) (UniProt P37231); assay: ATG_PPARg_TRANS: Attagene TRANS-FACTORIAL HepG2 Assay for human Peroxisome Proliferator-activated Receptor-gamma (PPARg) (AID 2283007; active = hit-call score of the fitted dose curve at least 0.9, where 1 is the maximum)
# Sequence of Peroxisome proliferator-activated receptor gamma (Homo sapiens) (P37231 whole entry, looked up, the tested form may be a part): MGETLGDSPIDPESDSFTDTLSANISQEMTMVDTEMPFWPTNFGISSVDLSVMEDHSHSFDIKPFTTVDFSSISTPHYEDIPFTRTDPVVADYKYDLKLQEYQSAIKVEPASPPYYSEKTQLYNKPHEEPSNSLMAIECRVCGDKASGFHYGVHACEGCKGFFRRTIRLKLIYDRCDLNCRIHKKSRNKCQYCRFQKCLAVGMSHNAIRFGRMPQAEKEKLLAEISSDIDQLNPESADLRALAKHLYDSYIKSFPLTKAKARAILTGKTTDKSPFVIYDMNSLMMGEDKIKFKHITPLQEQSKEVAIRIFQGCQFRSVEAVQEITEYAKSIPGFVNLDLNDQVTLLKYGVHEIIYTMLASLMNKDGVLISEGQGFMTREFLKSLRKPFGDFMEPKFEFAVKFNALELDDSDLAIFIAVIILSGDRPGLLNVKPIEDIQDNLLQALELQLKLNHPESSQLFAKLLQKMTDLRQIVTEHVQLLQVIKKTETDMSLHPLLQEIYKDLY
# How it was run: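 Transient transfection of HepG2 with GAL4-UAS-driven reporter units; chemical dosing 24 h; total RNA → oligo(dT) RT → PCR with reporter primers → 6-FAM primer extension → HpaI digest 2 h 37 C → capillary electrophoresis. Positive direction vs DMSO.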
# [7] = target: Nuclear receptor subfamily 1 group I member 2 (Homo sapiens) (UniProt O75469); assay: ATG_PXR_TRANS: Attagene TRANS-FACTORIAL HepG2 Assay for human Pregnane X Receptor (PXR) (AID 2283008; active = hit-call score of the fitted dose curve at least 0.9, where 1 is the maximum)
# Sequence of Nuclear receptor subfamily 1 group I member 2 (Homo sapiens) (O75469 whole entry, looked up, the tested form may be a part): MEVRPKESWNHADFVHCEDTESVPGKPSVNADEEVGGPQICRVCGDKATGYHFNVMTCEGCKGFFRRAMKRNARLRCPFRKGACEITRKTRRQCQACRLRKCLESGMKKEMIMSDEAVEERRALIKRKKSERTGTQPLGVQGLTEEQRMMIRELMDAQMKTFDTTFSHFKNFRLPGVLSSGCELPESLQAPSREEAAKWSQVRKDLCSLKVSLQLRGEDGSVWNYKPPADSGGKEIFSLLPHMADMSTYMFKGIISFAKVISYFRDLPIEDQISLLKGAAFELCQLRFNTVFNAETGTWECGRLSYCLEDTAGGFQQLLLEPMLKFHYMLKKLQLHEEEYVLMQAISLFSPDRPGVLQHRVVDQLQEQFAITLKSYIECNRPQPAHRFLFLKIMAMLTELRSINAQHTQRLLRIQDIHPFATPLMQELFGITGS
# How it was run: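 Fluorescence intensity of FAM-labelled, HpaI-digested reporter amplicons, separated by capillary electrophoresis, quantifies induction. HepG2 cells with PXR-Gal4 trans-reporter system were exposed 24 h; DMSO defines baseline.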
# [8] = target: human RAR-related Orphan Receptor beta (RORb), RORB (gene 6096) (UniProt Q92753); assay: ATG_RORb_TRANS: Attagene TRANS-FACTORIAL HepG2 Assay for human RAR-related Orphan Receptor beta (RORb) (AID 2283010; active = hit-call score of the fitted dose curve at least 0.9, where 1 is the maximum)
# Sequence of human RAR-related Orphan Receptor beta (RORb), RORB (gene 6096) (Q92753 whole entry, looked up, the tested form may be a part): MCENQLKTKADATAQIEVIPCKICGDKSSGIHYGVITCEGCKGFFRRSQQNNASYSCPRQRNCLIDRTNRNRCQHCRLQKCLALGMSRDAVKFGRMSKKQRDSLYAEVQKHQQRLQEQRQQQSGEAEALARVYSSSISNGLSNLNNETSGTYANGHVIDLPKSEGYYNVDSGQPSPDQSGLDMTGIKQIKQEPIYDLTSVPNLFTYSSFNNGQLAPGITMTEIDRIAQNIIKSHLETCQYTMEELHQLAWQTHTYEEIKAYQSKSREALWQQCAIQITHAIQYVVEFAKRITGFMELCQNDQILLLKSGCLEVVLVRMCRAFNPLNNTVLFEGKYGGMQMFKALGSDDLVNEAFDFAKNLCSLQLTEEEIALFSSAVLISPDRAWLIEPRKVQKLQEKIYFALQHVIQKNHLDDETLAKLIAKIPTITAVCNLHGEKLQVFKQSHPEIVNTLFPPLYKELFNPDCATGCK
# How it was run: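 In this TRANS-format test, human HepG2 cells express chimeric NR-Gal4 fusion proteins driving GAL4-UAS reporters. After 24 h dosing, reporter transcripts are measured by fluorescent RT-PCR/capillary electrophoresis, with DMSO as negative control.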
# [9] = target: Retinoic acid receptor RXR-alpha (Homo sapiens) (UniProt P19793); assay: ATG_RXRa_TRANS: Attagene TRANS-FACTORIAL HepG2 Assay for human Retinoid X Receptor alpha (RXRa) (AID 2283012; active = hit-call score of the fitted dose curve at least 0.9, where 1 is the maximum)
# Sequence of Retinoic acid receptor RXR-alpha (Homo sapiens) (P19793 whole entry, looked up, the tested form may be a part): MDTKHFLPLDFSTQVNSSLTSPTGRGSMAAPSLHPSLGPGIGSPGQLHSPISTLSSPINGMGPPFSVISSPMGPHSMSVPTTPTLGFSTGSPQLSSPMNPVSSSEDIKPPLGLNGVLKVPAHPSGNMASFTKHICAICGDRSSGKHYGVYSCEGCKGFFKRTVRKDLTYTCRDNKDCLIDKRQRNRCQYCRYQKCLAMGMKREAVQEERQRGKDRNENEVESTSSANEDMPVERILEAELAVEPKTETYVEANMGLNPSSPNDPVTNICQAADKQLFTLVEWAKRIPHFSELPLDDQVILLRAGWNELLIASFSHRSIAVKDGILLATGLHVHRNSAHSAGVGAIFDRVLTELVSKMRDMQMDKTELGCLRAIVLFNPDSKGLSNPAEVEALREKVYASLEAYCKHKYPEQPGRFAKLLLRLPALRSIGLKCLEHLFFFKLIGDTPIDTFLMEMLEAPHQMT
# How it was run: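 Cells (HepG2) carried transiently transfected GAL4-responsive reporter units. Following a 24 h chemical incubation, reporter mRNA induction was read via RT-PCR fragment analysis; DMSO served as negative control and baseline.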
# [10] = target: human Retinoid X Receptor beta (RXRb), RXRB (gene 6257) (UniProt P28702); assay: ATG_RXRb_TRANS: Attagene TRANS-FACTORIAL HepG2 Assay for human Retinoid X Receptor beta (RXRb) (AID 2283013; active = hit-call score of the fitted dose curve at least 0.9, where 1 is the maximum)
# Sequence of human Retinoid X Receptor beta (RXRb), RXRB (gene 6257) (P28702 whole entry, looked up): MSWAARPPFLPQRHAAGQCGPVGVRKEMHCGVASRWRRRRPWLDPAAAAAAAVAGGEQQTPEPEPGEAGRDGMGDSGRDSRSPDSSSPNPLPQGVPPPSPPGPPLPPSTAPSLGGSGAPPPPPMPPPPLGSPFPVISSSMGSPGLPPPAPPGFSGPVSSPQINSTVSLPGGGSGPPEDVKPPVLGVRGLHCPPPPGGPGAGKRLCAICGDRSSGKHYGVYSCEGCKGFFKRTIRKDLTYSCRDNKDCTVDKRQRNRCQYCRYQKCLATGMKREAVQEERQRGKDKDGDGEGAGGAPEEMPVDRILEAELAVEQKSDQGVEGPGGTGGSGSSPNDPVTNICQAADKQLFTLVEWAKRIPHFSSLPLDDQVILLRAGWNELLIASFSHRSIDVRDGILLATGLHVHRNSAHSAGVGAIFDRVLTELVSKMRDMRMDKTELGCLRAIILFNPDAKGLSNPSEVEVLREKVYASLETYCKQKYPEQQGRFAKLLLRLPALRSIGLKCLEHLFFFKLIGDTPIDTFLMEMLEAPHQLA
# How it was run: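 Multiplexed TRANS reporter assay in HepG2; 24 h dosing; reporter mRNA by RT-PCR/CE fluorescence; gain-of-signal relative to DMSO.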
# [11] = read-out: E-selectin (Homo sapiens) (UniProt P16581); assay: BSK_3C_Eselectin: BioMAP Diversity Plus: 3C Assay for Eselectin Biomarker Activity (AID 2283015); details: primary human endothelial cells (HUVEC); actives raise or lower the signal;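 note: cell surface E-selectin protein quantified by ELISA 24 h after dosing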
# How it was run: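 ELISA read-out of E-selectin on endothelial monolayers after 24 h chemical treatment. Human umbilical vein primary cells served as the system, with DMSO defining baseline activity for bidirectional fitting.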
# [12] = read-out: Interleukin-1 alpha (IL1a), IL1A (gene 3552); assay: BSK_BE3C_IL1a: BioMAP Diversity Plus: BE3C Assay for Interleukin-1 alpha (IL1a) Biomarker Activity (AID 2283016); details: primary human bronchial epithelial cells; actives raise or lower the signal
# How it was run: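 Cultures of primary human bronchial epithelial cells receive test chemical. After 24 h, IL-1a is quantified by ELISA, while parallel wells are fixed in TCA and SRB-stained for total protein. Changes in either direction are fitted relative to DMSO.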
# [13] = read-out: Human Leukocyte Antigen - DR isotype (HLADR), HLA-DRA (gene 3122); assay: BSK_3C_HLADR: BioMAP Diversity Plus: 3C Assay for Human Leukocyte Antigen - DR isotype (HLADR) Biomarker Activity (AID 2283019); details: primary human endothelial cells (HUVEC); actives raise or lower the signal;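 note: ELISA of cell-surface HLA-DR on HUVEC 24 h after dosing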
# How it was run: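 ELISA readout of surface HLA-DR on human umbilical vein endothelium, taken 24 h after chemical treatment. Gain- and loss-of-signal were both fitted relative to DMSO.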
# [14] = target: human Retinoic Acid Receptor beta (RARb), RARB (gene 5915) (UniProt P10826); assay: ATG_RARb_TRANS: Attagene TRANS-FACTORIAL HepG2 Assay for human Retinoic Acid Receptor beta (AID 2283004; active = hit-call score of the fitted dose curve at least 0.9, where 1 is the maximum)
# Sequence of human Retinoic Acid Receptor beta (RARb), RARB (gene 5915) (P10826 whole entry, looked up): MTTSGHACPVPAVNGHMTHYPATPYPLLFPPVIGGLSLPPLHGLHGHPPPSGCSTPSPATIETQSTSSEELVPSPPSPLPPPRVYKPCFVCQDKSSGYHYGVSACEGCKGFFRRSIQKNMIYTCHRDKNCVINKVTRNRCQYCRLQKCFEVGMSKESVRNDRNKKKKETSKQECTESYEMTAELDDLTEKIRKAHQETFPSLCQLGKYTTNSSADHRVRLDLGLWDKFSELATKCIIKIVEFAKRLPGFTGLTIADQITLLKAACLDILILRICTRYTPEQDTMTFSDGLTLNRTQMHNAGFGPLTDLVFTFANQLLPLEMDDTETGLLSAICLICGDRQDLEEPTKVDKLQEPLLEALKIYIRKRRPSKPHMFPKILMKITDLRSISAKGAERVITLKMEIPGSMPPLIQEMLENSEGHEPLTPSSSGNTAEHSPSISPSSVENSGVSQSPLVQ
# How it was run: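 Transient transfection of HepG2 with multiple reporter units → chemical dosing, 24 h → total RNA isolation → RT with oligo(dT) → reporter-specific PCR, 6-FAM primer extension, HpaI digest → capillary electrophoresis. Positive direction vs DMSO control.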
# [15] = target: Retinoic acid receptor alpha (Homo sapiens) (UniProt P10276); assay: ATG_RARa_TRANS: Attagene TRANS-FACTORIAL HepG2 Assay for human Retinoic Acid Receptor alpha (RARa) (AID 2283005; active = hit-call score of the fitted dose curve at least 0.9, where 1 is the maximum)
# Sequence of Retinoic acid receptor alpha (Homo sapiens) (P10276 whole entry, looked up, the tested form may be a part): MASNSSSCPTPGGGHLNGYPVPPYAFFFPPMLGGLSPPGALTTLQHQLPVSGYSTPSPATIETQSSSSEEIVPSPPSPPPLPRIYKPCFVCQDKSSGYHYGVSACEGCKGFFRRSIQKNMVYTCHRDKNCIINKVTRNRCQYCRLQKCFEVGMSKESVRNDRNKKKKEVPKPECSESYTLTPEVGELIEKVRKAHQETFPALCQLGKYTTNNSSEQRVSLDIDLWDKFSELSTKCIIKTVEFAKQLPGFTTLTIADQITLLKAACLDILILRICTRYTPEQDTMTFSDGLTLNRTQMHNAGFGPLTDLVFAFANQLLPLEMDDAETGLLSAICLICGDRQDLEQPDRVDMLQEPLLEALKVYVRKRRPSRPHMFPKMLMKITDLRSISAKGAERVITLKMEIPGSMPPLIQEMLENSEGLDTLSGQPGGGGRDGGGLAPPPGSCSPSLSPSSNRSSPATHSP
# How it was run: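 HepG2 cells transiently transfected with multiple reporter units expressing chimeric RARα-GAL4 fusion, with GAL4-UAS-driven reporters. After 24 h compound exposure, reporter mRNA induction quantified by RT-PCR and capillary electrophoresis with fluorescent labeling; gain-of-signal fitted relative to DMSO control.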
# [16] = target: human RAR-related Orphan Receptor gamma (RORg), RORC (gene 6097) (UniProt P51449); assay: ATG_RORg_TRANS: Attagene TRANS-FACTORIAL HepG2 Assay for human RAR-related Orphan Receptor gamma (RORg) (AID 2283011; active = hit-call score of the fitted dose curve at least 0.9, where 1 is the maximum)
# Sequence of human RAR-related Orphan Receptor gamma (RORg), RORC (gene 6097) (P51449 whole entry, looked up, the tested form may be a part): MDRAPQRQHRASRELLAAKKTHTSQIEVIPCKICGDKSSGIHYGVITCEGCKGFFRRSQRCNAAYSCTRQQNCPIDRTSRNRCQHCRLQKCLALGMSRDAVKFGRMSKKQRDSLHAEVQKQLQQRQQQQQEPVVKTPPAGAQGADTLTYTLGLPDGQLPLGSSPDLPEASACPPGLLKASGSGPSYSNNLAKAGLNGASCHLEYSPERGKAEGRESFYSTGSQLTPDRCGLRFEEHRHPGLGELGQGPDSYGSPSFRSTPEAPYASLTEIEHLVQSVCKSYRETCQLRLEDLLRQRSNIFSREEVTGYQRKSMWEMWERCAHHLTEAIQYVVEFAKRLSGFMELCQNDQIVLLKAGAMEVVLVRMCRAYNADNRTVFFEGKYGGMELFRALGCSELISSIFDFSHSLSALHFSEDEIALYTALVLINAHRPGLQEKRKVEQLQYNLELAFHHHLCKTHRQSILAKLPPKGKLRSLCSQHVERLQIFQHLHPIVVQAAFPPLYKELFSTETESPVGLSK
# How it was run: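 First, HepG2 liver cells were transfected with GAL4-UAS-driven reporter constructs and the RORg-Gal4 fusion. Next, they were treated with chemical for 24 h. Finally, reporter mRNA was quantified by RT-PCR and capillary electrophoresis, with upward activity fitted against DMSO.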
# [17] = read-out: Monocyte Chemoattractant Protein-1 (MCP1), CCL2 (gene 6347); assay: BSK_3C_MCP1: BioMAP Diversity Plus: 3C Assay for Monocyte Chemoattractant Protein-1 (MCP1) Biomarker Activity (AID 2283017); details: primary human endothelial cells (HUVEC); actives raise or lower the signal
# How it was run: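 ELISA read-out of MCP-1 from human umbilical vein endothelial cell cultures harvested 24 h post-dosing. Gain or loss of signal was fitted relative to DMSO.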
# [18] = target: human Thyroid Receptor alpha (THRa1), THRA (gene 7067) (UniProt P10827); assay: ATG_THRa1_TRANS: Attagene TRANS-FACTORIAL HepG2 Assay for human Thyroid Receptor alpha (THRa1) (AID 2283014; active = hit-call score of the fitted dose curve at least 0.9, where 1 is the maximum)
# Sequence of human Thyroid Receptor alpha (THRa1), THRA (gene 7067) (P10827 whole entry, looked up, the tested form may be a part): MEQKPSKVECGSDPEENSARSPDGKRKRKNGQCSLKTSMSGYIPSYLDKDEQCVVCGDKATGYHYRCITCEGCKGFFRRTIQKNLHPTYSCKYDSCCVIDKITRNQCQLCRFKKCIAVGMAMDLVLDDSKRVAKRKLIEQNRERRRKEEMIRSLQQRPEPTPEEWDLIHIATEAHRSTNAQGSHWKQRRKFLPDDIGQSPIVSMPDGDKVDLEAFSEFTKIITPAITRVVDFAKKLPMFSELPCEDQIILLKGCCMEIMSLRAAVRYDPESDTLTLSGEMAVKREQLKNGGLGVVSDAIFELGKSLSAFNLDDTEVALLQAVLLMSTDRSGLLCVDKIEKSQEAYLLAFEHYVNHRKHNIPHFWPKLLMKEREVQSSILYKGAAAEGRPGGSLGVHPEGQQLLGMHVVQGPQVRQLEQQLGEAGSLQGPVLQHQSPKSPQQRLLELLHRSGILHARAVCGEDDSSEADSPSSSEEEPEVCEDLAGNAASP
# How it was run: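 Reporter transcript induction, read by capillary electrophoresis of 6-FAM-labelled RT-PCR products, reflects activity of a transfected THRa1-Gal4 fusion in HepG2 liver cells. Cells were dosed for 24 h; activity was fitted in the positive direction against DMSO.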
# [19] = read-out: Monocyte Chemoattractant Protein-1 (MCP1), CCL2 (gene 6347); assay: BSK_4H_MCP1: BioMAP Diversity Plus: 4H Assay for Monocyte Chemoattractant Protein-1 (MCP1) Biomarker Activity (AID 2283018); details: primary human endothelial cells (HUVEC); actives raise or lower the signal
# How it was run: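 Readout: MCP-1 ELISA on compound-treated HUVEC, sampled 24 h post-dosing. Baseline and negative control DMSO; bidirectional fit. Overt toxicity checked alongside by sulforhodamine B protein staining at time of biomarker measurement.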
# Sequence of E-selectin (Homo sapiens) (P16581 whole entry, looked up): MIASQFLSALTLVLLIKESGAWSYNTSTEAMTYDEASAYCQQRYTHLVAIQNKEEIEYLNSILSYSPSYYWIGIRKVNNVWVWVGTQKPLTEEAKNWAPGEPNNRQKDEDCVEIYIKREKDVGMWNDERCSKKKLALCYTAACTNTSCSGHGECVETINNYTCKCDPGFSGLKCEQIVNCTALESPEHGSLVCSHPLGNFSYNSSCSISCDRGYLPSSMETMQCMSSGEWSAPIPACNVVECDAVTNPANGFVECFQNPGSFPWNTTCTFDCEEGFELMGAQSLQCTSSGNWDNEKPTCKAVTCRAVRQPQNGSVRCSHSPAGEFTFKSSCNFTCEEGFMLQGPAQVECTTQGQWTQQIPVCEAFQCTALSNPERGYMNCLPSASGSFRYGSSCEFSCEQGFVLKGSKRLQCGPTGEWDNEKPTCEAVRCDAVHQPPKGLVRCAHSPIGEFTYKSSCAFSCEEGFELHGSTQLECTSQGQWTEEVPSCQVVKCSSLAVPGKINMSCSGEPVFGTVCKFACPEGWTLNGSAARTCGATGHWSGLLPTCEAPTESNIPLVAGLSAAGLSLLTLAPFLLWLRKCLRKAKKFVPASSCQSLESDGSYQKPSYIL
smiles,measurement,setting,value
CNC(=O)/C=C(\C)OP(=O)(OC)OC,outcome,[1],inactive
same,outcome,[2],inactive
same,outcome,[3],inactive
same,outcome,[4],inactive
same,outcome,[5],inactive
same,outcome,[6],inactive
same,outcome,[7],inactive
same,outcome,[8],inactive
same,outcome,[9],inactive
same,outcome,[10],inactive
same,outcome,[11],inactive
same,outcome,[12],inactive
same,outcome,[13],inactive
O=C(O)CCCOc1ccc(Cl)cc1Cl,outcome,[1],inactive
same,outcome,[2],inactive
same,outcome,[3],inactive
same,outcome,[4],inactive
same,outcome,[14],inactive
same,outcome,[15],inactive
same,outcome,[5],inactive
same,AC50,[6],34.5 µM (active)
same,outcome,[6],inactive
same,outcome,[7],inactive
same,outcome,[8],inactive
same,outcome,[16],inactive
same,outcome,[9],inactive
same,AC50,[10],27 µM (active)
same,outcome,[10],inactive
same,outcome,[11],inactive
same,outcome,[12],inactive
same,outcome,[17],inactive
same,outcome,[13],inactive
COc1cc(OC)nc(NC(=O)NS(=O)(=O)c2cc(NC=O)ccc2C(=O)N(C)C)n1,outcome,[1],inactive
same,outcome,[2],inactive
same,outcome,[3],inactive
same,outcome,[4],inactive
same,outcome,[14],inactive
same,outcome,[15],inactive
same,outcome,[5],inactive
same,outcome,[7],inactive
same,outcome,[9],inactive
same,outcome,[11],inactive
same,outcome,[12],inactive
same,outcome,[13],inactive
Cc1cc(C)nc(NC(=O)NS(=O)(=O)c2ccccc2C(=O)OC2COC2)n1,outcome,[1],inactive
same,outcome,[2],inactive
same,outcome,[3],inactive
same,outcome,[4],inactive
same,outcome,[14],inactive
same,outcome,[5],inactive
same,outcome,[6],inactive
same,outcome,[7],inactive
same,outcome,[8],inactive
same,outcome,[10],inactive
same,outcome,[18],inactive
same,outcome,[11],inactive
same,outcome,[12],inactive
same,outcome,[17],inactive
same,outcome,[19],inactive
same,outcome,[13],inactive
